Measured values: PubChem BioAssay (Tox21)
Results filed as inconclusive are left out. More than one record can exist for a structure, and the calls need not agree. Activity calls are given as the source filed them. Unless noted, calls follow the shape of the full dose curve.

What was measured:
[1] = Nuclear factor erythroid 2-related factor 2/antioxidant responsive element (Nrf2/ARE) small molecule agonists: luciferase reporter gene qHTS assay in human keratinocytes (AID 1919969); also: nearly all actives have a fitted effect of over 35% in size
[2] = molecular target: Gonadotropin-releasing hormone receptor (Homo sapiens) (UniProt P30968); assay: Human gonadotropin-releasing hormone receptor (GnRHR) small molecule agonists, calcium flux assay in GnRHR-HEK293 cells (AID 1920063); also: nearly all actives have a fitted effect of over 35% in size
In short: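 Calcium flux, agonist mode, human GnRHR stably integrated in HEK293; dye 1 h at 37 C before compound; Ex/Em=480/540 kinetic read, 3 min; 15 concentrations, triplicate.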

[3] = molecular target: KiSS-1 receptor (Homo sapiens) (UniProt Q969F8); assay: Human kisspeptin (KISS1R) small molecule agonists, calcium flux assay in KISS1R-HEK293 cells (AID 1920064; active = well fitted activation curve with a large enough effect in the repeat runs)
In short: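 Triplicate 15-concentration series were applied to dye-loaded human KISS1R HEK293 cells, and agonist-evoked calcium fluorescence was captured for 3 min.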

[4] = G protein-coupled receptor (GPCR) small molecule agonists, calcium flux assay: HEK293 wild type cell line counter screen (AID 1920065)
In short: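 Non-specific calcium responders were flagged by adding DMSO-dissolved compounds to dye-loaded cells and reading 480/540 nm fluorescence each second for 3 min; ATP served as positive control.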

[5] = p53 small molecule agonists, cell-based qHTS assay with human liver microsomes (AID 1963577)
In short: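 p53RE-bla cells, 4,000/well, compound added after 5 h, with human liver microsomes 0.5 mg/mL and NADPH 0.5 mg/mL final; 16 h at 37 C, then LiveBLAzer 2 h RT, fluorescence.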

[6] = p53 small molecule agonists, cell-based qHTS assay with rat liver microsomes (AID 1963578)
In short: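 p53RE-bla cells, 4,000/well, pre-incubated 5 h, then given compounds plus rat liver microsomes (0.5 mg/mL final) and NADPH (0.5 mg/mL final). Incubation 16 h at 37 C; beta-lactamase reporter read by LiveBLAzer fluorescence after 2 h at room temperature.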

[7] = p53 small molecule agonists, cell-based qHTS assay with human liver microsomes: qHTS cell viability counter screen (AID 1963579); also: nearly all actives have a fitted effect of over 45% in size
In short: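 p53RE-bla cells, 4,000/well, dosed 5 hours after plating, with human liver microsomes (0.5 mg/mL final) plus NADPH (0.5 mg/mL final), 16 hours at 37 C. Viability read as CellTiter-Glo luminescence after 30 min at room temperature.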

[8] = p53 small molecule agonists, cell-based qHTS assay with rat liver microsomes: qHTS cell viability counter screen (AID 1963580); also: nearly all actives have a fitted effect of over 45% in size
In short: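 Cytotoxicity counter screen: intracellular ATP measured by CellTiter-Glo luminescence in the same wells as the beta-lactamase reporter read, on HCT-116 p53RE-bla cells exposed 16 h at 37 C to compounds with rat liver microsomes and NADPH, each 0.5 mg/mL final.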

[9] = p53 small molecule agonists, cell-based qHTS assay: qHTS cell viability counter screen (AID 1963581); also: nearly all actives have a fitted effect of over 45% in size; also: potency is read from the fitted curve at half-maximal effect
In short: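 Multiplexed with the reporter read, a CellTiter-Glo step (30 min, room temperature) gauges ATP-based viability of HCT-116 p53RE-bla cells after 16 h compound incubation at 37 C.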

[10] = p53 small molecule agonists, cell-based qHTS assay (AID 1963582; active = well fitted activation curve with a large enough effect in the signal ratio in the repeat runs, not every such curve was filed as active; the % refers to the signal ratio)
In short: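 Beta-lactamase reporter cells (p53RE-bla) treated with compounds for 16 h at 37 C; FRET substrate, 2 h, room temperature; fluorescence intensity.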

[11] = cAMP Responsive Elements (CRE) small molecule agonists, cell-based qHTS assay (AID 1963590)
In short: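 Quantitative HTS for CRE agonists: HEK 293T CRE-bla cells, overnight plating, 3 h compound incubation at 37 C/5% CO2, then 2 h room-temperature LiveBLAzer B/G FRET substrate loading.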

[12] = cAMP Responsive Elements (CRE) small molecule antagonists, cell-based qHTS assay (AID 1963591; active = well fitted inhibition curve with a large enough effect in the signal ratio in the repeat runs, not every such curve was filed as active; the % refers to the signal ratio)
In short: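 Fluorescence intensity from cleaved LiveBLAzer B/G substrate (2 h, room temperature) quantified CRE-bla activity in HEK 293T cells exposed 3 h to compound with 0.25 uM final NKH477.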

[13] = molecular target: Beta-2 adrenergic receptor (Homo sapiens) (UniProt P07550); assay: Adrenergic beta2 receptor (ADRB2) small molecule antagonists, cell-based qHTS assay (AID 1963592); also: series mostly up to about 92 µM; nearly all actives have a fitted effect of over 50% in size
In short: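 Assay format: CHO-ADRB2 cells, 18-20hr seeding at 37C/5% CO2, then compound plus 1nM isoproterenol agonist mix for 0.5hr RT. Homogeneous time-resolved fluorescence cAMP detection after 1hr, expressed as 665/615 nm ratio.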

[14] = molecular target: Beta-2 adrenergic receptor (Homo sapiens) (UniProt P07550); assay: Adrenergic beta2 receptor (ADRB2) small molecule agonists, cell-based qHTS assay (AID 1963593);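 also: CHO cells stably overexpressing human ADRB2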
In short: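 CHO cells stably over-expressing ADRB2 were plated overnight at 37C, then dosed with compounds plus a stimulation mix containing 100uM IBMX and 25uM Ro-20-1724 for 0.5hr at room temperature. cAMP was measured by HTRF competition, 1hr.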

[15] = molecular target: D(2) dopamine receptor (Homo sapiens) (UniProt P14416); assay: Dopamine D2 receptor (DRD2) small molecule agonists, cell-based qHTS assay (AID 1963594); also: nearly all actives have a fitted effect of over 35% in size
In short: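 HEK293 cells stably expressing human DRD2, pre-treated with PDE inhibitor Ro20-1724 (0.1 mM final) and compound 10 min at room temperature, then stimulated with NKH477 (200nM […]) for 30 min. cAMP read by HTRF (665/620 nm).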

[16] = molecular target: D(2) dopamine receptor (Homo sapiens) (UniProt P14416); assay: Dopamine D2 receptor (DRD2) small molecule antagonists, cell-based qHTS assay (AID 1963595; active = well fitted inhibition curve with a large enough effect in the signal ratio in the repeat runs, with a control signal flat; the % refers to the signal ratio)
In short: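 Cells were plated and grown for 24 h at 37 °C. Ro20-1724 (0.1 mM final) went in first, then compound for 10 min. NKH477 (200 nM) with quinpirole (12 nM) followed for 30 min at RT, then HTRF detection reagents for 1 h.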

[17] = molecular target: 5-hydroxytryptamine receptor 2A (Homo sapiens) (UniProt P28223); assay: 5-hydroxytryptamine receptor 2A (HTR2A) small molecule antagonists, cell-based qHTS assay (AID 1963586); also: nearly all actives have a fitted effect of over 45% in size
In short: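 CHO cells stably expressing human HTR2A were plated for 18 h at 37 C, then loaded with calcium dye for 1 h. Compounds were preincubated 5 min at room temperature before DOI (4 nM solution) was added. Kinetic fluorescence was read for 3 min.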

[18] = molecular target: 5-hydroxytryptamine receptor 2A (Homo sapiens) (UniProt P28223); assay: 5-hydroxytryptamine receptor 2A (HTR2A) small molecule agonists, cell-based qHTS assay (AID 1963587); also: nearly all actives have a fitted effect of over 30% in size
In short: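 CHO cells stably expressing human HTR2A, plated 18 h, loaded with calcium dye 1 h at 37 C. Agonist mode: compounds added and intracellular calcium fluorescence recorded kinetically for 2 min at 1 sec intervals.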

[19] = molecular target: Muscarinic acetylcholine receptor M1 (Homo sapiens) (UniProt P11229); assay: Cholinergic receptor muscarinic 1 (CHRM1) small molecule antagonists, cell-based qHTS assay (AID 1963588); also: nearly all actives have a fitted effect of over 40% in size
In short: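 Compounds were tested at 15 concentrations in three independent runs. Dye-loaded CHRM1-CHO cells were exposed 5 min at room temperature before stimulation by acetylcholine added at 50nM. Intracellular calcium was read kinetically on FDSS for 3 min.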

[20] = molecular target: Muscarinic acetylcholine receptor M1 (Homo sapiens) (UniProt P11229); assay: Cholinergic receptor muscarinic 1 (CHRM1) small molecule agonists, cell-based qHTS assay (AID 1963589); also: nearly all actives have a fitted effect of over 35% in size
In short: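 qHTS, 15-point titration, 3 independent runs: compounds pin-transferred onto dye-loaded CHRM1-CHO cells (human M1), calcium fluorescence followed every second to detect agonism.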
% is scaled to controls: 0 for no effect and ±100 for the full control effect.

Beta-2 adrenergic receptor (Homo sapiens), sequence (P07550 whole entry, looked up): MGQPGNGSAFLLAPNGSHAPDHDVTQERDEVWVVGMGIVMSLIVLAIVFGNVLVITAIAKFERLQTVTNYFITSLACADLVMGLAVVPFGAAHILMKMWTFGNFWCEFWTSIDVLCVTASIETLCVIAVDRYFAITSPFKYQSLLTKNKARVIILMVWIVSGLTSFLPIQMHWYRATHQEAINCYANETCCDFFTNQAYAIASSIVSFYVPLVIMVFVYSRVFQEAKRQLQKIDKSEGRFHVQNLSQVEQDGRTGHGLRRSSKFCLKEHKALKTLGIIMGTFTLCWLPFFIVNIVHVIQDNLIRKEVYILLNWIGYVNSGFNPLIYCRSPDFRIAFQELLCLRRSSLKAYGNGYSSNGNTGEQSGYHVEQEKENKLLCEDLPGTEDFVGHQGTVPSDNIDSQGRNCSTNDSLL
D(2) dopamine receptor (Homo sapiens), sequence (P14416 whole entry, looked up): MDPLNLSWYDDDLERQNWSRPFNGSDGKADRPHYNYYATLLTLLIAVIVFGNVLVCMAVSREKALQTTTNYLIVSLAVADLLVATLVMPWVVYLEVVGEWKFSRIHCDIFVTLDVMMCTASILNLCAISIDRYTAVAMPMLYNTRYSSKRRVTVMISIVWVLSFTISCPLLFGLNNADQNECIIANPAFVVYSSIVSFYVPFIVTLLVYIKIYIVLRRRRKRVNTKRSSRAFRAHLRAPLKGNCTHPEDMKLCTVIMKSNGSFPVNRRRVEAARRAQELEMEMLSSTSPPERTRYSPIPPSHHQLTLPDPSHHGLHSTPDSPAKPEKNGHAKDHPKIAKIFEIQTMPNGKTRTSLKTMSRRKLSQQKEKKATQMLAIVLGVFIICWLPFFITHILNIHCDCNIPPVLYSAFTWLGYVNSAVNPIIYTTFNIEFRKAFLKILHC
Gonadotropin-releasing hormone receptor (Homo sapiens), sequence (P30968 whole entry, looked up): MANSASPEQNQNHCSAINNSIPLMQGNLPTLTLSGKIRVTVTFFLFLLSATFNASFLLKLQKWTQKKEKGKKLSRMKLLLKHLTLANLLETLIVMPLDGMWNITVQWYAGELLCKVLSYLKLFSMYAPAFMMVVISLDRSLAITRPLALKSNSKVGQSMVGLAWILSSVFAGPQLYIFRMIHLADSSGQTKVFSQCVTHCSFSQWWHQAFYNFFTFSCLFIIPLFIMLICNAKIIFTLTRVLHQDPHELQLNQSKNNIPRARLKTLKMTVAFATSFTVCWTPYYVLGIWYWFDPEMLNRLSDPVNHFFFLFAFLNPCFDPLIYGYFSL
Muscarinic acetylcholine receptor M1 (Homo sapiens), sequence (P11229 whole entry, looked up): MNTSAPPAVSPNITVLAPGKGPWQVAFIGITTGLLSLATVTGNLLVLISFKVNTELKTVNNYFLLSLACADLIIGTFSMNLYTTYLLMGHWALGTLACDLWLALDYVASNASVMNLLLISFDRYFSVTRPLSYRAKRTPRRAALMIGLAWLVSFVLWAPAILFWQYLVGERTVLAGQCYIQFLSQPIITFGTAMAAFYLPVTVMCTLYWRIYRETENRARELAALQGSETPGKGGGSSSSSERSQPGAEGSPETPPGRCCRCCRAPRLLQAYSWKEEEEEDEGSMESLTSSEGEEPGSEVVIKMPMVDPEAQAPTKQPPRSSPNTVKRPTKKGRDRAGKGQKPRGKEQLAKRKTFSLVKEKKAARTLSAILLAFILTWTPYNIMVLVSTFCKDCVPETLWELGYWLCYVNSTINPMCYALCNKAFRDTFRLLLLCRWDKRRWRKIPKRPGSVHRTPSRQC
5-hydroxytryptamine receptor 2A (Homo sapiens), sequence (P28223 whole entry, looked up): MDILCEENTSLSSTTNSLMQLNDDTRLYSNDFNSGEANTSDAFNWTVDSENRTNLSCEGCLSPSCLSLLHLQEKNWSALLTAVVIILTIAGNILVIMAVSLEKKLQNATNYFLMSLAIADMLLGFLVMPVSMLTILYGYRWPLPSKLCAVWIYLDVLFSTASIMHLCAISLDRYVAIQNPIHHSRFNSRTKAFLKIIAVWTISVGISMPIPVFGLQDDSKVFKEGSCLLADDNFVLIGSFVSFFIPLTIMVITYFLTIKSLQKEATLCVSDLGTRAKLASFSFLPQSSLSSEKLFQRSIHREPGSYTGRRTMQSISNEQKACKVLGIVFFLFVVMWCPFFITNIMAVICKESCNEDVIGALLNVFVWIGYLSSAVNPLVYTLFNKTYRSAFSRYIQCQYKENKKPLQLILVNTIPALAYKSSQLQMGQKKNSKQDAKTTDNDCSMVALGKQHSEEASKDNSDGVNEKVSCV
KiSS-1 receptor (Homo sapiens), sequence (Q969F8 whole entry, looked up): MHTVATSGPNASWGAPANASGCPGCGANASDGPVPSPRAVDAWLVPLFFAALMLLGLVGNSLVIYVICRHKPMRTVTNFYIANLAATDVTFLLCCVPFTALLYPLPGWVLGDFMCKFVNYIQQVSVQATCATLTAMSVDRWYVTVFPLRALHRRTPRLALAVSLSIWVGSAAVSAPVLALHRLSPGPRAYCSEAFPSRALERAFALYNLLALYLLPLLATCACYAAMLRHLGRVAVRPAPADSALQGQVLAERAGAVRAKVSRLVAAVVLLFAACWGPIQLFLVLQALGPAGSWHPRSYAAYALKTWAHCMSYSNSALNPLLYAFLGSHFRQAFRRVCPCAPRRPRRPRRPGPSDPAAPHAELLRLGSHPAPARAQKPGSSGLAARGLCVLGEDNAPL

CC(C)=CCC[C@H](C)CC=O
inactive: Potency [1] | Potency [2] | Potency [3] | Potency [4] | Potency [5] | Potency [6] | Potency [7] | Potency [8] | Potency [9] | Potency [10] | Potency [11] | Potency [12] | Potency [13] | Potency [14] | Potency [15] | Potency [16]

CC(=O)CC(C)(C)C1CCCCC1
inactive: Potency [1] | Potency [2] | Potency [3] | Potency [4] | Potency [5] | Potency [6] | Potency [8] | Potency [9] | Potency [17] | Potency [18] | Potency [19] | Potency [20] | Potency [11] | Potency [12] | Potency [13] | Potency [15] | Potency [16]

CC(C)c1ccccc1O
inactive: Potency [1] | Potency [2] | Potency [4] | Potency [5] | Potency [6] | Potency [7] | Potency [8] | Potency [9] | Potency [17] | Potency [19] | Potency [20] | Potency [11] | Potency [13] | Potency [14] | Potency [15] | Potency [16]

COC(=O)Cc1cccc2ccccc12
inactive: Potency [1] | Potency [3] | Potency [4] | Potency [5] | Potency [6] | Potency [7] | Potency [8] | Potency [9] | Potency [17] | Potency [18] | Potency [19] | Potency [20] | Potency [11] | Potency [12] | Potency [14] | Potency [15]

NCCNCCNCCNCCN
inactive: Potency [1] | Potency [2] | Potency [3] | Potency [7] | Potency [8] | Potency [9] | Potency [17] | Potency [18] | Potency [19] | Potency [20] | Potency [11] | activity change, negative = inhibition [12] -9.22% [at 8.39 µM] | Potency [13] | Potency [15] | Potency [16]

CO[Si](CCCNCCN)(OC)OC
inactive: Potency [1] | Potency [2] | Potency [3] | Potency [4] | Potency [7] | Potency [8] | Potency [9] | Potency [17] | Potency [18] | Potency [19] | Potency [20] | Potency [11] | Potency [12] | Potency [13] | Potency [14] | Potency [16]

CC(=O)CC(C)=O
inactive: Potency [1] | Potency [2] | Potency [3] | Potency [4] | Potency [5] | Potency [6] | Potency [8] | Potency [9] | Potency [10] | Potency [17] | Potency [18] | Potency [19] | Potency [20] | Potency [12] | Potency [13] | Potency [14] | Potency [15] | Potency [16]

CCOCCOCCOCCO
inactive: Potency [1] | Potency [2] | Potency [3] | Potency [4] | Potency [5] | Potency [7] | Potency [8] | Potency [9] | Potency [10] | Potency [17] | Potency [18] | Potency [19] | Potency [20] | Potency [11] | Potency [12] | Potency [13] | Potency [14] | Potency [15] | Potency [16]

CCCCCCCC(=O)OCCCCCC
inactive: Potency [1] | Potency [2] | Potency [3] | Potency [4] | Potency [5] | Potency [7] | Potency [8] | Potency [9] | Potency [10] | Potency [17] | Potency [18] | Potency [19] | Potency [20] | Potency [11] | Potency [12] | Potency [13] | Potency [14] | Potency [15]

C/C=C(\C)C(=O)OCc1ccccc1
inactive: Potency [1] | Potency [2] | Potency [3] | Potency [5] | Potency [6] | Potency [7] | Potency [8] | Potency [9] | Potency [10] | Potency [17] | Potency [18] | Potency [19] | Potency [20] | Potency [11] | Potency [12] | Potency [13] | Potency [15] | Potency [16]

O=c1n(CCO)c(=O)n(CCO)c(=O)n1CCO
inactive: Potency [1] | Potency [2] | Potency [3] | Potency [4] | Potency [5] | Potency [6] | Potency [8] | Potency [9] | Potency [10] | Potency [17] | Potency [18] | Potency [19] | Potency [20] | Potency [11] | Potency [12] | Potency [13] | Potency [14] | Potency [15] | Potency [16]

NC(=O)NC1N=C([O][Al])NC1=O (stereo not given)
inactive: Potency [2] | Potency [3] | Potency [4] | Potency [5] | Potency [6] | Potency [7] | Potency [8] | Potency [9] | Potency [10] | Potency [17] | Potency [18] | Potency [19] | Potency [20] | Potency [11] | Potency [13] | Potency [14] | Potency [15] | Potency [16]

CCCCCC1CCC(=O)O1 (stereo not given)
inactive: Potency [1] | Potency [2] | Potency [3] | Potency [4] | Potency [6] | Potency [7] | Potency [8] | Potency [9] | Potency [10] | Potency [17] | Potency [18] | Potency [19] | Potency [20] | Potency [11] | Potency [12] | Potency [13] | Potency [15] | Potency [16]

CC1=CC(=O)NS(=O)(=O)O1
23 µM (active) and inactive: Potency [9]
inactive: Potency [2] | Potency [3] | Potency [4] | Potency [7] | Potency [8] | Potency [17] | Potency [18] | Potency [19] | Potency [20] | Potency [11] | Potency [12] | Potency [13] | Potency [14] | Potency [15] | Potency [16]

CC(=O)OC/C=C(\C)CC/C=C(\C)CCC=C(C)C
inactive: Potency [1] | Potency [2] | Potency [3] | Potency [7] | Potency [9] | Potency [17] | Potency [18] | Potency [19] | Potency [20] | Potency [13] | Potency [15] | Potency [16]

CCCCCCCN
inactive: Potency [1] | Potency [2] | Potency [3] | Potency [4] | Potency [5] | Potency [6] | Potency [8] | Potency [9] | Potency [10] | Potency [17] | Potency [18] | Potency [19] | Potency [20] | Potency [11] | Potency [12] | Potency [13] | Potency [15] | Potency [16]

NC(=O)c1ccccc1Cl
inactive: Potency [1] | Potency [3] | Potency [4] | Potency [5] | Potency [6] | Potency [7] | Potency [9] | Potency [10] | Potency [18] | Potency [19] | Potency [20] | Potency [11] | Potency [12] | Potency [13] | Potency [15]
